Results from ChEMBL document CHEMBL1961873, “Compounds: GSK PKIS; Assays: Nanosyn kinase panel” (2012).

What was measured:
[1] = target: Ribosomal protein S6 kinase alpha-6 (Homo sapiens) (UniProt Q9UK32); conditions: at 1 µM;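 further: each value is a mean inhibition of RSK4 from a GSK PKIS panel screen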
[2] = target: T1, Serine/threonine-protein kinase Sgk1 (Homo sapiens) (UniProt O00141); conditions: at 0.1 µM
T1 sequence (whole entry): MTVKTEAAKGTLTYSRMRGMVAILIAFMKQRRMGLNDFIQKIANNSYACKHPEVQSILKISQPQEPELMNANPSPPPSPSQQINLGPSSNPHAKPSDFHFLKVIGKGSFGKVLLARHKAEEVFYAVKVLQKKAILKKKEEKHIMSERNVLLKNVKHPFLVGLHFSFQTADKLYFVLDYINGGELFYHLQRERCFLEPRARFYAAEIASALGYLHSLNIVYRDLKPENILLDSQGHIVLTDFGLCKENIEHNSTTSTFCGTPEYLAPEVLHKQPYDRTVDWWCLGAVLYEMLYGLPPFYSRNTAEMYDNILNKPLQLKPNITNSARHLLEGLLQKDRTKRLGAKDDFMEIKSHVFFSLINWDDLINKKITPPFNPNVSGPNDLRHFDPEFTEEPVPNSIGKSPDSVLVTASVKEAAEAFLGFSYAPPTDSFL

[3] = target: T1, Serine/threonine-protein kinase Sgk1 (Homo sapiens); conditions: at 1 µM
[4] = target: T2, Serine/threonine-protein kinase Sgk2 (Homo sapiens) (UniProt Q9HBY8); conditions: at 0.1 µM
T2 sequence (whole entry): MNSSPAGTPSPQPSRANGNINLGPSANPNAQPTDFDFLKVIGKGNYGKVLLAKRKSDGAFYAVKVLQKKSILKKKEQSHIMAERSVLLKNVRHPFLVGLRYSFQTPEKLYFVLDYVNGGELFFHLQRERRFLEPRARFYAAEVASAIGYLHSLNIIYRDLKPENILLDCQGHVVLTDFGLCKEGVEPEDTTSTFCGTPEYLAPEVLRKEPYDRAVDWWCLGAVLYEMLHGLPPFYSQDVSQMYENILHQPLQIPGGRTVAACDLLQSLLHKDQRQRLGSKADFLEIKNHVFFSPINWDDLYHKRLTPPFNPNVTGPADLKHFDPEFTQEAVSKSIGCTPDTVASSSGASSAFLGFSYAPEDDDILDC

[5] = target: T2, Serine/threonine-protein kinase Sgk2 (Homo sapiens); conditions: at 1 µM
[6] = target: T3, Serine/threonine-protein kinase Sgk3 (Homo sapiens) (UniProt Q96BR1); conditions: at 0.1 µM
T3 sequence (whole entry): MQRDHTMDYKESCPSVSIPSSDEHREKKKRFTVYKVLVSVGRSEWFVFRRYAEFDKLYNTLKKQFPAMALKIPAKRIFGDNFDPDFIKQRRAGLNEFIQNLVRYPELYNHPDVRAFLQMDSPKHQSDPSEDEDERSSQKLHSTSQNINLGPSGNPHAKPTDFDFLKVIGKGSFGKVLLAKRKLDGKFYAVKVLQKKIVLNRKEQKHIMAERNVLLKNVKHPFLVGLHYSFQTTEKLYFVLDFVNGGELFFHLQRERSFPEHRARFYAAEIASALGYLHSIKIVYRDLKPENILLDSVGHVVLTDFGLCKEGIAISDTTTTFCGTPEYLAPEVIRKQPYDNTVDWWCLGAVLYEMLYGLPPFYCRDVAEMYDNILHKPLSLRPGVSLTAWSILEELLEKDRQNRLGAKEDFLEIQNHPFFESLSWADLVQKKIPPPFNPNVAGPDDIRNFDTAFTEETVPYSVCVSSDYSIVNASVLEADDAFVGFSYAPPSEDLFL

[7] = target: T3, Serine/threonine-protein kinase Sgk3 (Homo sapiens); conditions: at 1 µM
[8] = target: 5'-AMP-activated protein kinase catalytic subunit alpha-1 (Homo sapiens) (UniProt Q13131); conditions: at 0.1 µM
[9] = target: 5'-AMP-activated protein kinase catalytic subunit alpha-1 (Homo sapiens) (UniProt Q13131); conditions: at 1 µM
[10] = target: 5'-AMP-activated protein kinase catalytic subunit alpha-2 (Homo sapiens) (UniProt P54646); conditions: at 0.1 µM
[11] = target: 5'-AMP-activated protein kinase catalytic subunit alpha-2 (Homo sapiens) (UniProt P54646); conditions: at 1 µM
[12] = target: T4, NUAK family SNF1-like kinase 1 (Homo sapiens) (UniProt O60285); conditions: at 0.1 µM
T4 sequence (whole entry): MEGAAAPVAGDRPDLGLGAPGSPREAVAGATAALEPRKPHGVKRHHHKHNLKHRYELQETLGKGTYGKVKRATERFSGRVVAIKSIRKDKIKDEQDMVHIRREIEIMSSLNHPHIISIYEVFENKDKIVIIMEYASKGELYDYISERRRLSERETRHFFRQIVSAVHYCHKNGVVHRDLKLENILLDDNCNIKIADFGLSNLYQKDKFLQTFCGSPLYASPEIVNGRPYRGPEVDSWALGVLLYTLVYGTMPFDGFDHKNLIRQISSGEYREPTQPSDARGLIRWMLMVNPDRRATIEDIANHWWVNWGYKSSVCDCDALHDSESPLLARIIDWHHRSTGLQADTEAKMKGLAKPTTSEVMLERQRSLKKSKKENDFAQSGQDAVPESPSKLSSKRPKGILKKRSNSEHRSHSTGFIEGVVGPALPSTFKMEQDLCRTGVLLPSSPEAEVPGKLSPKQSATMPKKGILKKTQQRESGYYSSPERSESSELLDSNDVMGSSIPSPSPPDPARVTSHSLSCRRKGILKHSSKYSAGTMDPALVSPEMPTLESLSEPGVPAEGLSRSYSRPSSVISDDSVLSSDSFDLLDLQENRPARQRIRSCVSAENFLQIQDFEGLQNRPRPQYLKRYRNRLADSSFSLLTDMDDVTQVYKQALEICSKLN

[13] = target: T4, NUAK family SNF1-like kinase 1 (Homo sapiens); conditions: at 1 µM
[14] = target: T5, Serine/threonine-protein kinase BRSK1 (Homo sapiens) (UniProt Q8TDC3); conditions: at 0.1 µM
T5 sequence (whole entry): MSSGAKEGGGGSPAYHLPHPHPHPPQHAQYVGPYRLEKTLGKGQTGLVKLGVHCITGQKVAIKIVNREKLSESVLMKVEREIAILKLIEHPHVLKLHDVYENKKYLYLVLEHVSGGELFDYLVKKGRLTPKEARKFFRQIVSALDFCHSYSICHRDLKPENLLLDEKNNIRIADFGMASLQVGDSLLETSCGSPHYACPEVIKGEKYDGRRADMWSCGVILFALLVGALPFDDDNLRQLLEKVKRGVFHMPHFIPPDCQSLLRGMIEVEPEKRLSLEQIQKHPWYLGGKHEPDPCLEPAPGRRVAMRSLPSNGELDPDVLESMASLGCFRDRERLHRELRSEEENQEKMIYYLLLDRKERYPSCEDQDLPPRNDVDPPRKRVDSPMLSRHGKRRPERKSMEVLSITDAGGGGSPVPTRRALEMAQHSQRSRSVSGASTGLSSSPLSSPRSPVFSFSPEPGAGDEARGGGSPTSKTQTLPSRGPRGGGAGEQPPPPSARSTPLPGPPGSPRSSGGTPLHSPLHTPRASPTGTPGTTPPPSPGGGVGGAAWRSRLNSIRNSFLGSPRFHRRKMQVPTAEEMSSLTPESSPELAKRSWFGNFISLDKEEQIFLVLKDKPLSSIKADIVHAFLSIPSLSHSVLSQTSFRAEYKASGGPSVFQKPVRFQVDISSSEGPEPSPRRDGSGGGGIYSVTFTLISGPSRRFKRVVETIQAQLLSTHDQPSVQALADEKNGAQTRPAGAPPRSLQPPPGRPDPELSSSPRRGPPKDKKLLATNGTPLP

[15] = target: T5, Serine/threonine-protein kinase BRSK1 (Homo sapiens); conditions: at 1 µM
[16] = target: T6, Serine/threonine-protein kinase BRSK2 (Homo sapiens) (UniProt Q8IWQ3); conditions: at 0.1 µM
T6 sequence (whole entry): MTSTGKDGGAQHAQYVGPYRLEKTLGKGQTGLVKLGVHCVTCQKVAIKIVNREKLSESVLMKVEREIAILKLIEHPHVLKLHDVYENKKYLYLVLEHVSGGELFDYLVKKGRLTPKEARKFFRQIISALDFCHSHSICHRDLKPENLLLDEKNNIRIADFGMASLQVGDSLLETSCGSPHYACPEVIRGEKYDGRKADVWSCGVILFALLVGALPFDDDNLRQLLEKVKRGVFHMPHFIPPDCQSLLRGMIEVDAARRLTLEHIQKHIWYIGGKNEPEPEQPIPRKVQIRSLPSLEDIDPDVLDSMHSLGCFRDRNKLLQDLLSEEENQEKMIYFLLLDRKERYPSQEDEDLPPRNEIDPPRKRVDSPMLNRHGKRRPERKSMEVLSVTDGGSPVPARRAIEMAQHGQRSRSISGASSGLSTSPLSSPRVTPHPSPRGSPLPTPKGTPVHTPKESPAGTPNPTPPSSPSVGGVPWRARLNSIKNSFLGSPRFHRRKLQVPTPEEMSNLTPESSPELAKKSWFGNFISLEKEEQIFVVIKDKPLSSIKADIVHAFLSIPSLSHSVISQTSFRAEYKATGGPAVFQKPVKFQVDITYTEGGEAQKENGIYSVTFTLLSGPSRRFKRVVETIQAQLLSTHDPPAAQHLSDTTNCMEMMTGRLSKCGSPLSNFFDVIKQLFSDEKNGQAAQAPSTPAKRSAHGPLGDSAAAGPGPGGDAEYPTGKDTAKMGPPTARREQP

[17] = target: T6, Serine/threonine-protein kinase BRSK2 (Homo sapiens); conditions: at 1 µM
[18] = target: Calcium/calmodulin-dependent protein kinase type 1D (Homo sapiens) (UniProt Q8IU85); conditions: at 0.1 µM
[19] = target: Calcium/calmodulin-dependent protein kinase type 1D (Homo sapiens) (UniProt Q8IU85); conditions: at 1 µM
[20] = target: Calcium/calmodulin-dependent protein kinase type II subunit alpha (Homo sapiens) (UniProt Q9UQM7); conditions: at 0.1 µM;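 further: reported values are averages (mean inhibition of CAMK2A)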
Sequence of Calcium/calmodulin-dependent protein kinase type II subunit alpha (Homo sapiens) (Q9UQM7 whole entry): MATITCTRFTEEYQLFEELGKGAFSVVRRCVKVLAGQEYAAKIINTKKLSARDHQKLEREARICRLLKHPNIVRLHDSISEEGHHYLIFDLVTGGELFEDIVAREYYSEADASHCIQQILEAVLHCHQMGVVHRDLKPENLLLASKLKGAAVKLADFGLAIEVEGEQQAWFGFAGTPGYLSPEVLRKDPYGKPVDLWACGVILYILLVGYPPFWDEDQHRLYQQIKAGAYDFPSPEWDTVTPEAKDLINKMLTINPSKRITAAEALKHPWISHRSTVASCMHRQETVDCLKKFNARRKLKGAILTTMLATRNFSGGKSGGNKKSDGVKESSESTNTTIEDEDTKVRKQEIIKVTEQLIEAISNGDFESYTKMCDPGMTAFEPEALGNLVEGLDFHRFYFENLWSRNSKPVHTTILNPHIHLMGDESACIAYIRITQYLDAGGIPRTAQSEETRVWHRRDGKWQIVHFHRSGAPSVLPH

Sequence of 5'-AMP-activated protein kinase catalytic subunit alpha-1 (Homo sapiens) (Q13131 whole entry, looked up): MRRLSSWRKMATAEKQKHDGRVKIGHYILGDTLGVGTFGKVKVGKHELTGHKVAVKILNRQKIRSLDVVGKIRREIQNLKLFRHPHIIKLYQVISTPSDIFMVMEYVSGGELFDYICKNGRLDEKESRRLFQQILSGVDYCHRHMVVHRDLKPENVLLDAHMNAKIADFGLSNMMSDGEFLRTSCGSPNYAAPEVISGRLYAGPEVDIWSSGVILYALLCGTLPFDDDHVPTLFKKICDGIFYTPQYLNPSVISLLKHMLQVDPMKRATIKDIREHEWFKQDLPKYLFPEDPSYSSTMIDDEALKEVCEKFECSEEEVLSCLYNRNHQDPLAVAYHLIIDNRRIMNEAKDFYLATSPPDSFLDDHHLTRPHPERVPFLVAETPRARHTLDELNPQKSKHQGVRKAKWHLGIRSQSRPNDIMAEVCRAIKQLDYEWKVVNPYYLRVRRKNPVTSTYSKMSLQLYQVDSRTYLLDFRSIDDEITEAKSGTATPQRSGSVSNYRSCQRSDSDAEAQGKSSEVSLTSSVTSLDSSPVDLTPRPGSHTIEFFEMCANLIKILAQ
Sequence of Calcium/calmodulin-dependent protein kinase type 1D (Homo sapiens) (Q8IU85 whole entry, looked up): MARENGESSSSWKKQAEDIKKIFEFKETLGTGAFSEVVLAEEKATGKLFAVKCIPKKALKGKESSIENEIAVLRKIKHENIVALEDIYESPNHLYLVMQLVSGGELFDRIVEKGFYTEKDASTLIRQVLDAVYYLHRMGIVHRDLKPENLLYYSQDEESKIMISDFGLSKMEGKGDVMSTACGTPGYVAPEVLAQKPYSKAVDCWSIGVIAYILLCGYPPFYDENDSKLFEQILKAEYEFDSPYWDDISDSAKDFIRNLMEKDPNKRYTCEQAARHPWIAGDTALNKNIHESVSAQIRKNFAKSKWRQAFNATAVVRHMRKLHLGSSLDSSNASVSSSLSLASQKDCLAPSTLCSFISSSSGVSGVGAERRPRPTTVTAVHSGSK
Sequence of 5'-AMP-activated protein kinase catalytic subunit alpha-2 (Homo sapiens) (P54646 whole entry, looked up): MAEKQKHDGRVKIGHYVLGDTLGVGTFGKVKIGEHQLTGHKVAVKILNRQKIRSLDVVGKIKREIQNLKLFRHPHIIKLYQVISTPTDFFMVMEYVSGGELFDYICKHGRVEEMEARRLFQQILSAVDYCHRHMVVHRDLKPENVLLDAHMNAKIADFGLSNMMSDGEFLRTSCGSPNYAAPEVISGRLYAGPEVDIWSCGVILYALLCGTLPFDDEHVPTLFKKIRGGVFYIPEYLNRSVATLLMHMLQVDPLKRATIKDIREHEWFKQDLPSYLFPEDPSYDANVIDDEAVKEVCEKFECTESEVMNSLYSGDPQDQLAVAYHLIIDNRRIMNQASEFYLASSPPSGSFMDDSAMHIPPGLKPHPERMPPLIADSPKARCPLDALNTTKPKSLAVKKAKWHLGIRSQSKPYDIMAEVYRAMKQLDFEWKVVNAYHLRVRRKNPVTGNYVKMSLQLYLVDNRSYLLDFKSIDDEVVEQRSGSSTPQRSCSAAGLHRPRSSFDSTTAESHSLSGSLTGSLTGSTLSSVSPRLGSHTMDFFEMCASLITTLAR
Sequence of Ribosomal protein S6 kinase alpha-6 (Homo sapiens) (Q9UK32 whole entry): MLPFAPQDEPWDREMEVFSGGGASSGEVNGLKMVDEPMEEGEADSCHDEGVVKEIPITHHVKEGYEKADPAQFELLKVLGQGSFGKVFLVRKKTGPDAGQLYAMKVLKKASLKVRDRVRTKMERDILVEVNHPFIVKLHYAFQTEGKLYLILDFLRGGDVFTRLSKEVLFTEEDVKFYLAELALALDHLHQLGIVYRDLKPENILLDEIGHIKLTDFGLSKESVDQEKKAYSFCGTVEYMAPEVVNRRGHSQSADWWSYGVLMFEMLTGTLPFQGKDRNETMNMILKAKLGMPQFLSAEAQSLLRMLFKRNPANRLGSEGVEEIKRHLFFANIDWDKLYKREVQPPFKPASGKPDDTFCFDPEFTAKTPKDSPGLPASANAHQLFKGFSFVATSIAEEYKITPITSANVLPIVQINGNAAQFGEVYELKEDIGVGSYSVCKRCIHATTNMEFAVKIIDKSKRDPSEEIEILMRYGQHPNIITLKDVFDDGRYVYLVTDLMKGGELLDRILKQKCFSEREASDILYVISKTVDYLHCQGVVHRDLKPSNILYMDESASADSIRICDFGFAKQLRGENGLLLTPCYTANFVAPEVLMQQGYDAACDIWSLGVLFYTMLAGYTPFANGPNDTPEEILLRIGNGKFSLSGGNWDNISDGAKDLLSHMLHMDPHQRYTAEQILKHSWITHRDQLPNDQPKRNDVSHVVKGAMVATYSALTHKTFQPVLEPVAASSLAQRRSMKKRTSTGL

SMILES	inhibition [1]	inhibition [2]	inhibition [3]	inhibition [4]	inhibition [5]	inhibition [6]	inhibition [7]	inhibition [8]	inhibition [9]	inhibition [10]	inhibition [11]	inhibition [12]	inhibition [13]	inhibition [14]	inhibition [15]	inhibition [16]	inhibition [17]	inhibition [18]	inhibition [19]	inhibition [20]
Cc1nnc(-c2ccc(C)c(-c3ccc(C(=O)NCc4ccc(Cl)cc4)cc3)c2)o1	2.38%	5.07%	3.26%	2.67%	6.19%	1.38%	5.66%	2.95%	3.4%	3.74%	3.56%	1%	4.79%	-2.13%	-2.87%	1.17%	2.51%	-1.49%	0.04%	2.6%
COc1cc2ncn(-c3cc(OCCc4ccccc4)c(C(N)=O)s3)c2cc1OC	2.25%	0.21%	3.41%	-0.42%	-1.95%	2.58%	2.59%	2.79%	4.42%	1.45%	1.32%	1.92%	9.13%	41.5%	76.9%	58.3%	80.3%	0.21%	1.85%	1.3%
